Measurements: PubChem BioAssay (EPA / NIEHS)
Values joined by “and” are separate entries in the source; they are usually repeats but may differ in a detail not shown here. Equal entries are not always repeated. The source holds several records for some structures; these can differ, active in one and inactive in another. Active and inactive are the calls of the source. The calls were made as follows: active = hit-call score of the fitted dose curve at least 0.9, where 1 is the maximum; inactive = score below 0.9.

Key:
[1] = read-out: Urokinase-type plasminogen activator receptor (uPAR), PLAUR (gene 5329); experiment: BSK_BE3C_uPAR: BioMAP Diversity Plus: BE3C Assay for Urokinase-type plasminogen activator receptor (uPAR) Biomarker Activity (AID 2283039); details: primary human bronchial epithelial cells; actives raise or lower the signal
In short: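 uPAR levels were measured by ELISA after 24 h compound treatment of primary human bronchial epithelial cells, fitted in both directions relative to DMSO. Parallel SRB staining served as the cytotoxicity read-out.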

[2] = read-out: Interleukin-6 (IL6), IL6 (gene 3569); experiment: BSK_CASM3C_IL6: BioMAP Diversity Plus: CASM3C Assay for Interleukin-6 (IL6) Biomarker Activity for (AID 2283040); details: primary human coronary artery smooth muscle cells; actives raise or lower the signal
[3] = read-out: Tissue plasminogen activator (tPA), PLAT (gene 5327); experiment: BSK_BE3C_tPA: BioMAP Diversity Plus: BE3C Assay for Tissue plasminogen activator (tPA) Biomarker Activity (AID 2283041); details: primary human bronchial epithelial cells; actives raise or lower the signal
In short: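 tPA measured by ELISA 24 h after dosing human primary bronchial epithelial cells (BE3C system). Changes in either direction were fitted against DMSO. Parallel cultures were stained with SRB to flag overt cytotoxicity.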

[4] = read-out: Interleukin-8 (IL8), CXCL8 (gene 3576); experiment: BSK_CASM3C_IL8: BioMAP Diversity Plus: CASM3C Assay for Interleukin-8 (IL8) Biomarker Activity (AID 2283042); details: primary human coronary artery smooth muscle cells; actives raise or lower the signal;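 also: IL-8 protein level quantified by ELISA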
[5] = read-out: Human Leukocyte Antigen - DR isotype (HLADR), HLA-DRA (gene 3122); experiment: BSK_CASM3C_HLADR: BioMAP Diversity Plus: CASM3C Assay for Human Leukocyte Antigen - DR isotype (HLADR) Biomarker Activity (AID 2283043); details: primary human coronary artery smooth muscle cells; actives raise or lower the signal;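 also: cell-surface HLA-DR protein level quantified by ELISA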
[6] = read-out: Macrophage colony-stimulating factor (MCSF), CSF1 (gene 1435); experiment: BSK_CASM3C_MCSF: BioMAP Diversity Plus: CASM3C Assay for Macrophage colony-stimulating factor (MCSF) Biomarker Activity (AID 2283044); details: primary human coronary artery smooth muscle cells; actives raise or lower the signal;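 also: M-CSF protein amount quantified by ELISA after 24 h exposure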
[7] = read-out: Low-density lipoprotein receptor (LDLR), LDLR (gene 3949); experiment: BSK_CASM3C_LDLR: BioMAP Diversity Plus: CASM3C Assay for Low-density lipoprotein receptor (LDLR) Biomarker Activity (AID 2283045); details: primary human coronary artery smooth muscle cells; actives raise or lower the signal;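 also: LDLR protein level on the cell surface quantified by ELISA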
[8] = read-out: Monocyte Chemoattractant Protein-1 (MCP1), CCL2 (gene 6347); experiment: BSK_CASM3C_MCP1: BioMAP Diversity Plus: CASM3C Assay for Monocyte Chemoattractant Protein-1 (MCP1) Biomarker Activity (AID 2283046); details: primary human coronary artery smooth muscle cells; actives raise or lower the signal;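 also: MCP-1 level quantified by ELISA 24 h after dosing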
[9] = BSK_CASM3C_Proliferation: Cell Proliferation Assessment in the BioMAP Diversity Plus: CASM3C Assay (AID 2283047); details: primary human coronary artery smooth muscle cells;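 also: sulforhodamine B total protein stain as relative cell number at 560 nm; sub-confluent cells exposed 48 h before staining; fitted both ways against DMSO so gain or loss of cell number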
[10] = read-out: Monokine induced gamma interferon (MIG), CXCL9 (gene 4283); experiment: BSK_CASM3C_MIG: BioMAP Diversity Plus: CASM3C Assay for Monokine induced gamma interferon (MIG) Biomarker Activity (AID 2283048); details: primary human coronary artery smooth muscle cells; actives raise or lower the signal;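 also: MIG protein level measured by ELISA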
[11] = read-out: serum amyloid A (SAA), SAA1 (gene 6288); experiment: BSK_CASM3C_SAA: BioMAP Diversity Plus: CASM3C Assay for serum amyloid A (SAA) Biomarker Activity (AID 2283049); details: primary human coronary artery smooth muscle cells; actives raise or lower the signal;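 also: SAA protein level quantified by ELISA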
[12] = BSK_CASM3C_SRB: Viability Assessment in the BioMAP Diversity Plus: CASM3C Assay (AID 2283050); details: primary human coronary artery smooth muscle cells;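 also: total protein by SRB staining as cytotoxicity measure in parallel cultures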
[13] = read-out: Thrombomodulin, THBD (gene 7056); experiment: BSK_CASM3C_Thrombomodulin: BioMAP Diversity Plus: CASM3C Assay for Thrombomodulin Biomarker Activity (AID 2283051); details: primary human coronary artery smooth muscle cells; actives raise or lower the signal;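 also: thrombomodulin protein level measured by ELISA 24 h after dosing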
[14] = read-out: Tissue Factor, F3 (gene 2152); experiment: BSK_CASM3C_TissueFactor: BioMAP Diversity Plus: CASM3C Assay for Tissue Factor Biomarker Activity (AID 2283052); details: primary human coronary artery smooth muscle cells; actives raise or lower the signal;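 also: cell surface tissue factor protein level read by ELISA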
[15] = read-out: Interferon-gamma inducible Protein 10 (IP10), CXCL10 (gene 3627); experiment: BSK_hDFCGF_IP10: BioMAP Diversity Plus: hDFCGF Assay for Interferon-gamma inducible Protein 10 (IP10) Biomarker Activity (AID 2283053); details: primary human foreskin fibroblasts; actives raise or lower the signal
In short: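 ELISA quantification of IP-10 after a 24 h chemical exposure of human dermal foreskin fibroblast primary cultures. Both increases and decreases versus DMSO fitted.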

[16] = read-out: Urokinase-type plasminogen activator receptor (uPAR), PLAUR (gene 5329); experiment: BSK_CASM3C_uPAR: BioMAP Diversity Plus: CASM3C Assay for Urokinase-type plasminogen activator receptor (uPAR) Biomarker Activity (AID 2283054); details: primary human coronary artery smooth muscle cells; actives raise or lower the signal;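 also: cell-surface uPAR protein level quantified by ELISA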
[17] = read-out: Vascular cell adhesion molecule 1 (VCAM1), VCAM1 (gene 7412); experiment: BSK_CASM3C_VCAM1: BioMAP Diversity Plus: CASM3C Assay for Vascular cell adhesion molecule 1 (VCAM1) Biomarker Activity (AID 2283055); details: primary human coronary artery smooth muscle cells; actives raise or lower the signal;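 also: VCAM-1 protein level quantified by ELISA on the cells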
[18] = read-out: Collagen III, COL3A1 (gene 1281); experiment: BSK_hDFCGF_CollagenIII: BioMAP Diversity Plus: hDFCGF Assay for Collagen III Biomarker Activity (AID 2283056); details: primary human foreskin fibroblasts; actives raise or lower the signal
In short: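 Response relative to DMSO, fitted in both directions, reflects ELISA-measured collagen III in human primary skin fibroblasts 24 h after compound addition.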

[19] = read-out: Epidermal growth factor receptor (EGFR), EGFR (gene 1956); experiment: BSK_hDFCGF_EGFR: BioMAP Diversity Plus: hDFCGF Assay for Epidermal growth factor receptor (EGFR) Biomarker Activity (AID 2283057); details: primary human foreskin fibroblasts; actives raise or lower the signal
In short: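 EGFR levels by ELISA in human dermal fibroblast cultures, 24 h post-treatment, fitted bidirectionally versus DMSO. Parallel wells stained with sulforhodamine B to detect overt cytotoxicity.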

[20] = read-out: Interleukin-8 (IL8), CXCL8 (gene 3576); experiment: BSK_hDFCGF_IL8: BioMAP Diversity Plus: hDFCGF Assay for Interleukin-8 (IL8) Biomarker Activity (AID 2283058); details: primary human foreskin fibroblasts; actives raise or lower the signal
In short: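 Fibroblast monolayers (human foreskin, hDFCGF) received test chemical for 24 h before ELISA detection of IL-8; either increases or decreases relative to DMSO count as activity.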

Measured: AC50

ClC(Cl)=C(c1ccc(Cl)cc1)c1ccc(Cl)cc1
active: [5] 20 µM | [6] 20 µM | [9] 29.1 µM | [13] 20 µM | [15] 26.4 µM | [18] 24.5 µM | [20] 30 µM
inactive: all other assays above

Cc1ccccc1CO[C@@H]1C[C@@]2(C(C)C)CC[C@]1(C)O2
inactive: all assays above

CCCCCCCCCC[N+](C)(C)CCCCCCCCCC
inactive: [13]
active: [1] 5.55 µM | [2] 4.9 µM | [3] 3.61 µM | [4] 5.54 µM | [5] 4.72 µM | [6] 3.08 µM | [7] 5.09 µM | [8] 4.41 µM | [9] 2.67 µM | [10] 8.03 µM | [11] 5.46 µM | [12] 5.43 µM | [14] 1.69 µM | [15] 2.44 µM | [16] 3.56 µM | [17] 5.15 µM | [18] 1.76 µM | [19] 1.22 µM | [20] 3.01 µM

Cc1cccc([N+](=O)[O-])c1
inactive: all assays above

c1ccc(-c2ccccc2)cc1
inactive: all assays above

Cc1cc(O)ccc1Cl
inactive: all assays above

COS(=O)(=O)OC
inactive: all assays above

CCSC(=O)N(CC)C1CCCCC1
inactive: all assays above

O=C(O)C(F)(F)C(F)(F)C(F)(F)C(F)(F)C(F)(F)C(F)(F)C(F)(F)C(F)(F)F
active: [1] 35.1 µM and 47.8 µM and 48.6 µM | [3] 20 µM and 23.6 µM and 21.6 µM | [14] 7.84 µM | [15] 32.4 µM and 43.4 µM | [18] 7.13 µM
inactive: [2] | [4] | [5] | [6] | [7] | [8] | [9] | [10] | [11] | [12] | [13] | [14] | [15] | [16] | [17] | [18] | [19] | [20]

COc1ccc(O)c(C(C)(C)C)c1
active: [4] 5.43 µM | [10] 3.97 µM | [18] 3.97 µM and 8.37 µM
inactive: [1] | [2] | [3] | [4] | [5] | [6] | [7] | [8] | [9] | [10] | [11] | [12] | [13] | [14] | [15] | [16] | [17] | [18] | [19] | [20]

CCOCCOC(C)=O
inactive: all assays above

CC(C)(O)C(=O)Nc1ccc([N+](=O)[O-])c(C(F)(F)F)c1
active: [2] 29.1 µM
inactive: all other assays above

NS(=O)(=O)C(F)(F)C(F)(F)C(F)(F)C(F)(F)C(F)(F)C(F)(F)C(F)(F)C(F)(F)F
inactive: [1] | [2] | [3] | [4] | [5] | [6] | [7] | [8] | [9] | [10] | [11] | [14] | [16] | [17] | [19]
active: [1] 51.1 µM and 54.9 µM | [3] 45.5 µM and 37 µM | [5] 26.2 µM and 46.2 µM | [6] 31.3 µM and 49 µM | [7] 44.3 µM | [8] 30 µM | [9] 54.4 µM and 50.9 µM | [10] 39.8 µM | [11] 46.8 µM | [12] 31.8 µM and 45.5 µM and 49.3 µM | [13] 26 µM and 34.6 µM and 37.3 µM | [15] 20 µM and 9.33 µM and 8.26 µM | [16] 46.6 µM and 42.5 µM | [17] 11.4 µM and 16.7 µM | [18] 12.6 µM and 10.8 µM and 9.02 µM | [20] 37.5 µM and 22.2 µM and 34 µM

O=C(O)C(F)(F)C(F)(F)C(F)(F)C(F)(F)C(F)(F)F
inactive: all assays above

O=C(O)C(F)(F)C(F)(F)C(F)(F)C(F)(F)C(F)(F)C(F)(F)C(F)(F)C(F)(F)C(F)(F)F
inactive: [2] | [4] | [5] | [6] | [7] | [8] | [9] | [10] | [11] | [12] | [13] | [14] | [16] | [17] | [19]
active: [1] 30.8 µM and 16.4 µM and 14.7 µM | [3] 14.9 µM and 14.1 µM and 14.5 µM | [15] 28.5 µM and 29.1 µM and 32.8 µM | [17] 41.3 µM and 30 µM | [18] 29.7 µM and 30 µM | [19] 7.6 µM | [20] 36.9 µM and 57.3 µM and 55.1 µM

CCNc1nc(NC(C)C)nc(SC)n1
active: [15] 30.4 µM
inactive: all other assays above
